Compound activity (PubChem)
Mtb MenB inh: M. tuberculosis MenB inhibitors, primary screen, biochemical, absorbance. 100,000 compounds, 0.43% hits. MenB enzyme assay, absorbance read-out. 1,4-dihydroxy-2-naphthoyl-CoA synthase (Mycobacterium tuberculosis (strain ATCC 25618 / …. inhibition, % (concentration not given with the values). AID 540299, 2011; in the data active = inhibition above about 21%, passing the limit was not always enough
Mtb MbtI inh: MbtI salicylate synthase inhibitors, primary screen, biochemical, fluorescence intensity; P9WFX0; purified MbtI enzyme, fluorescence intensity read-out; inhibition, % (test concentration not listed); 100,000 compounds, 0.89% hits; AID 493033, 2011; in the data active = inhibition mostly above about 56%, no sharp cut-off; inactive = mostly below about 77%
Target sequence (P9WFX0 whole entry, looked up): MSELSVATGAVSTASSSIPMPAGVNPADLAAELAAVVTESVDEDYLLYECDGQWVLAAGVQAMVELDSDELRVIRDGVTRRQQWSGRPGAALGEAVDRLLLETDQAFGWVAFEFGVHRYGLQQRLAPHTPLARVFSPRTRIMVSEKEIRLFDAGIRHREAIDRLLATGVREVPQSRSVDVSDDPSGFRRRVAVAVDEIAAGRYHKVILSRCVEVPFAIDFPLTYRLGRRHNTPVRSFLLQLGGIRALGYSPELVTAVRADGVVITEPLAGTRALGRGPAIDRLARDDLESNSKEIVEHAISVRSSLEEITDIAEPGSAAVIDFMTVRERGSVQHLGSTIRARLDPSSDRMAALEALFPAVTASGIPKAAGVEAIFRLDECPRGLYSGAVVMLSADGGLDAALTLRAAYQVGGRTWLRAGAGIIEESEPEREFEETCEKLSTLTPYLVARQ
PV pol inh: poliovirus RdRp elongation inhibitors, primary screen, biochemical, fluorescence polarization, total intensity | Genome polyprotein (Poliovirus type 1 (strain Mahoney)), P03300 | poliovirus polymerase elongation; active compounds read low | % elongation, % (compound at 16.7 µg/mL) | 150,000 compounds, 0.66% hits | AID 588519, 2011; in the data active = % elongation below about 90%
* = called active by the depositor. Hits are enriched below; roughly 1.4% of the tested compounds scored in any of these assays.

`O=c1c(Cl)c(Cl)cnn1-c1ccccc1` gave Mtb MbtI inh -13.
CN(C)CCCNCc1cccn1C was read as Mtb MenB inh 4, Mtb MbtI inh 0 and PV pol inh 85*.
CN(C)c1ccc(/C=[N+](\[O-])C2(C)CCCCC2=O)cc1 (configuration not stated) was read as Mtb MenB inh -66, Mtb MbtI inh 4 and PV pol inh 98.
Screening O=C(O)c1cc2cccc(S(=O)(=O)N3CCCCCC3)c2cc1O returned Mtb MenB inh 3 and PV pol inh 102.
For CC(=O)n1c(SCC(=O)NC2=NN=C(c3ccc(C)cc3)CS2)nc2ccccc21 the results were Mtb MenB inh 8, Mtb MbtI inh 4 and PV pol inh 104.
O=C(Nc1ccc2c(c1)OCCO2)C1CCCN(S(=O)(=O)Cc2ccccc2)C1 (configuration not stated) was read as Mtb MenB inh 56*, Mtb MbtI inh 0 and PV pol inh 101.
`Cc1ccc2c(CC(=O)NCc3ccccc3)coc2c1C` gave PV pol inh 1.0*.
Screening COc1ccc(Cl)cc1NC(=O)c1cc2c(Cl)nc3ccc(C)cc3c2s1 returned Mtb MenB inh -11, Mtb MbtI inh 0 and PV pol inh 101.
Screening COc1ccc(NC(=O)N(CCN(C)C)Cc2cc3cc(OC)ccc3[nH]c2=O)cc1 returned Mtb MenB inh 34*, Mtb MbtI inh 80 and PV pol inh 103.
O=C(O)c1ccc2ncsc2c1 was read as Mtb MbtI inh 77 and PV pol inh 88*.
`COc1ccc(/C=c2\sc3ncnn3c2=O)cc1` gave Mtb MenB inh -27, Mtb MbtI inh -10 and PV pol inh 89*.
`O=C1/C(=C/c2cc3ccccc3o2)CC/C1=C\c1cc2ccccc2o1` gave Mtb MenB inh -20, Mtb MbtI inh 3 and PV pol inh 108.
`N=C1S/C(=C\c2ccc(-c3ccccc3F)o2)C(=O)N1c1ccc2c(c1)OCO2` gave Mtb MenB inh -11, Mtb MbtI inh -26 and PV pol inh 99.
For S=C(c1cccnc1)N1CCOCC1 the results were Mtb MenB inh -24, Mtb MbtI inh 9 and PV pol inh 99.
For Cc1cc2occ(CC(=O)OCc3c(F)c(F)c(F)c(F)c3F)c2cc1C the results were Mtb MenB inh 5, Mtb MbtI inh 14 and PV pol inh 100.
CC(C)C(NC(=O)c1ccccc1F)C(=O)Nc1ccc(N2CCOCC2)cc1 (configuration not stated) was read as Mtb MenB inh -10, Mtb MbtI inh -6 and PV pol inh 106.
O=C1CN(c2ccccc2)C(=O)CN1c1ccccc1 was read as Mtb MenB inh 0, Mtb MbtI inh -5 and PV pol inh 100.
`CCCC(C(=O)NC1CCCC1)N(C(=O)Cn1nnc(-c2ccc(C)o2)n1)c1ccccc1` (configuration not stated) gave Mtb MenB inh -37, Mtb MbtI inh -26 and PV pol inh 105.
Screening COC(=O)c1c(NC(=O)C(C)Oc2ccc(Cl)cc2Cl)sc2c1CCCC2 (configuration not stated) returned PV pol inh 100.
CC1(N2CCOCC2)CC2(O)C(=[N+]1[O-])CCC/C2=N\O (configuration not stated) was read as Mtb MenB inh -33, Mtb MbtI inh -3 and PV pol inh 101.
`CC1CCCCN1C(=O)c1ccccc1NS(=O)(=O)c1ccc(F)cc1` (configuration not stated) gave Mtb MenB inh 41*, Mtb MbtI inh -3 and PV pol inh 101.
For CCOC(=O)N1CCC(NC(=O)CCNC(=O)Cn2ccc3ccccc3c2=O)CC1 the results were Mtb MenB inh 20, Mtb MbtI inh -6 and PV pol inh 100.
`Cc1cc(S(=O)(=O)N2CCCN(c3nc4ccc(Cl)cc4s3)CC2)c(C)cc1Cl` gave Mtb MenB inh -8, Mtb MbtI inh -15 and PV pol inh 110.
CC(=O)NC(=S)Nc1cccc(C)c1 was read as Mtb MenB inh -16, Mtb MbtI inh 6 and PV pol inh 101.
Screening Cc1cc(F)ccc1NCC(=O)Nc1ccc2c(c1)OCCO2 returned Mtb MenB inh 5 and Mtb MbtI inh -1.
For CCOC(=O)Nc1ccc2c(CN3CCN(c4ccc(OC)cc4)CC3)cc(=O)oc2c1 the results were Mtb MenB inh 4, Mtb MbtI inh -1 and PV pol inh 101.
`Cc1c(C)c2c(=O)n(-c3ccccc3)[nH]c2[nH]c1=O` gave Mtb MbtI inh 66*.
`Cn1cc(Br)c(N2C(=O)C=CC2=O)n1` gave Mtb MenB inh -12, Mtb MbtI inh 95* and PV pol inh 100.
Screening O=C(CS(=O)(=O)Cc1ccccc1)Nc1ccc2c(c1)OCO2 returned Mtb MenB inh -16, Mtb MbtI inh 7 and PV pol inh 103.
`COC(=O)c1ccsc1N1C(=O)C=CC1=O` gave Mtb MenB inh -25 and Mtb MbtI inh 94*.
